A short description of test [1]: qHTS assay to identify small molecule antagonists of the estrogen related receptor (ERR) signaling pathway from Tox21 library - cell viability counter screen (AID 1224834). Further: nearly all actives have a fitted effect of over 30% in size. Further: potency means the concentration at half of the fitted maximal effect. Put shortly: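 Multiplexed viability counter screen in ERR cells: 17.5 h compound exposure at 37 C, CellTiter-Fluor added, 30 min at 37 C/5% CO2, fluorescence read.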
(Quantitative high-throughput screening tests each substance at several concentrations.)

The target of test [2] is Luciferin 4-monooxygenase (Photinus pyralis) (UniProt P08659). Briefly: qHTS assay to identify small molecule inhibitors of firefly luciferase (AID 1224835). Further: nearly all actives have a fitted effect of over 25% in size. Further: potency means the concentration at half of the fitted maximal effect. Summed up:
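Inhibition of purified Photinus luciferase is measured by luminescence. Substrate levels (D-luciferin, ATP) sit at their KM values. Each compound is tested in a concentration series.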

The nature of test [3]: qHTS assay to identify small molecule agonists of the constitutive androstane receptor (CAR) signaling pathway - cell viability counter screen (AID 1224836). Further: nearly all actives have a fitted effect of over 45% in size. Summed up:
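HepG2 cells stably carrying hCAR and a CYP2B6-2.2kb reporter were plated 4 h, then given compounds at 15 concentrations plus PK11195 (final 0.75 uM). After 23 h at 37 C, viability was read by CellTiter-Fluor fluorescence.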

Test [4] can be described thus: qHTS assay to identify small molecule antagonists of the constitutive androstane receptor (CAR) signaling pathway - cell viability counter screen (AID 1224837). Further: nearly all actives have a fitted effect of over 45% in size. Summed up: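 Read-out: CellTiter-Fluor fluorescence after 23 hr at 37 C/5% CO2. Cells: HepG2 double-stable for hCAR and CYP2B6-2.2kb. Compounds tested at 15 concentrations in the presence of CITCO, final concentration 50 nM.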

Test [5] deals with Nuclear receptor subfamily 1 group I member 3 (Homo sapiens) (UniProt Q14994). Kind of test: qHTS assay to identify small molecule antagonists of the constitutive androstane receptor (CAR) signaling pathway (AID 1224838). Further: nearly all actives have a fitted effect of over 40% in size. Further: potency means the concentration at half of the fitted maximal effect. Put shortly: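 Read-out: ONE-Glo luciferase luminescence after 30 min at room temperature. HepG2-CYP2B6-hCAR double-stable cells, compounds in 15-point titration plus 50 nM CITCO final, 24 h at 37 C/5% CO2.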

Test [6] can be described thus: qHTS assay to identify small molecule antagonists of the estrogen related receptor signaling pathway with the pleiotropic PPARgamma coactivator (PGC) from Tox21 10K library (AID 1224841; call rule not given here; further: actives are mostly falling curves and most rising ones were filed inactive; nearly all actives have a fitted effect of over 50% in size). Summed up:
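Luminescence read-out (One-Glo luciferase reagent, 30 min at room temperature) from PGC/ERR cells exposed to DMSO-dissolved test compounds for 18 h at 37 C; cells, 2,000 per well, had been preincubated 6 h before compound transfer.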

The nature of test [7]: qHTS assay to identify small molecule agonists of the estrogen related receptor signaling pathway with the pleiotropic PPARgamma coactivator (PGC) from Tox21 10K library (AID 1224842). Further: nearly all actives have a fitted effect of over 15% in size. Put shortly:
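Luminescence from One-Glo (30 min, room temperature) measured after PGC/ERR cells had 18 h at 37 C with pinned compound (23 nL in DMSO). Cells had been seeded at 2,000 per well and pre-incubated 6 h.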

The target in test [8] is Thyrotropin receptor (Homo sapiens) (UniProt P16473). Kind of test: qHTS assay to identify small molecule agonists of the thyroid stimulating hormone receptor (TSHR) signaling pathway (AID 1224843; calls by dose curve; further: nearly all actives have a fitted effect of over 45% in size; further: potency means the concentration at half of the fitted maximal effect). Put shortly: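 A cell-based cAMP HTRF format was run in TSHR-transfected HEK293 cells, 800 per well. Treatment: 30 min, room temperature. Detection: 1 h with labelled cAMP and anti-cAMP cryptate. Concentration-response over 15 points, three replicates.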

Test [9] in a line: qHTS assay to identify small molecule agonists of the hypoxia (HIF-1) signaling pathway - cell viability counter screen (AID 1224844; calls by dose curve; further: nearly all actives have a fitted effect of over 50% in size; further: potency means the concentration at half of the fitted maximal effect). Put shortly:
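CellTiter-Glo luminescence read-out, 30 min RT, taken in the same wells as the beta-lactamase HRE reporter assay; HRE-bla ME-180 cells, 0.5% dialyzed FBS, 17 hr compound treatment at 37C, 5% CO2.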

Test [10] in a line: qHTS assay to identify small molecule agonists of H2AX (AID 1224845; active means well fitted activation curve with a large enough effect in the signal ratio in the repeat runs, not every such curve was filed as active; the % refers to the signal ratio). Put shortly:
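Phospho-H2AX Ser139 measured by HTRF (ex 320 nm; em 665 and 620 nm) after 24 hr antibody incubation. Compounds, 15 concentrations, 0.76% DMSO, were applied to CHO-K1 cells for 3hr at 37C before lysis.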

Test [11] is described as follows: qHTS assay to identify small molecule agonists of H2AX - cell viability counter screen (AID 1224847; calls by dose curve; further: top concentration of the series differs between compounds; nearly all actives have a fitted effect of over 30% in size). Put shortly: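 Wild-type CHO-K1 cells (10% FBS medium) were plated overnight at 37C, exposed to compounds at 15 concentrations for 3 hr at 37C (0.76% DMSO final), and viability was read as CellTiter-Glo luminescence after 30 min at room temperature.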
Test [12] is described as follows: qHTS assay to identify small molecule antagonists of the estrogen related receptor (ERR) signaling pathway from Tox21 library (AID 1224848). Further: nearly all actives have a fitted effect of over 50% in size. Put shortly: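 ERR cell line, 2,000 cells/well. 6 h settle, then compound (DMSO) added; 18 h at 37 C; ONE-Glo luminescence after 30 min RT.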
The nature of test [13]: qHTS assay to identify small molecule agonists of the estrogen related receptor (ERR) signaling pathway from Tox21 library (AID 1224849; calls by dose curve; further: nearly all actives have a fitted effect of over 15% in size). Particulars: ERR reporter cell line, ONE-Glo luciferase, 18 h; at 92.4 µM (top of the series) unless noted. Put shortly: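 Luminescence readout (ONE-Glo, 30 min RT) after 18 h compound exposure at 37 C of NTP-supplied ERR reporter cells; cells were plated 6 h before compound addition by pin tool.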

The nature of test [14]: qHTS RealTime-Glo MT Cell Viability Assay in HepG2 cells - 24 hour (AID 1224867). Further: nearly all actives have a fitted effect of over 50% in size. Put shortly: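 Compound treatment began 5 h after plating HepG2 cells (600/well) with NanoLuc luciferase and prosubstrate. Plates stayed at 37 C for 40 h; luminescence was captured at six time points, 0 h through 40 h.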
Test [15] can be described thus: qHTS RealTime-Glo MT Cell Viability Assay in HEK293 cells - 32 hour (AID 1224868). Put shortly: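 Quantitative high-throughput screen of the Tox21 10K library in HEK293: cells and RealTime-Glo reagents plated together, compound added at 5 h, luminescence monitored through 40 h at 37 C.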
Test [16] is described as follows: A CellTox Green Cytotoxicity Assay to monitor cytotoxicity in HEK293 cells - 0 hour (AID 1224869). Further: nearly all actives have a fitted effect of over 50% in size. Put shortly:
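Read-out: fluorescence of a cell-impermeant cyanine dye staining DNA of dead cells, proportional to cytotoxicity. HEK293, 600 cells/well with reagent, compound (23 nL DMSO) added after 5 h; reads at 0, 8, 16, 24, 32, 40 h.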

Test [17] in a line: qHTS RealTime-Glo MT Cell Viability Assay in HepG2 cells - 40 hour (AID 1224870). Further: nearly all actives have a fitted effect of over 50% in size. Summed up:
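Real-time viability: cells seeded at 600 per well together with NanoLuc and cell-permeant prosubstrate, compounds added after 5 h incubation. Luminescence tracked at 0, 8, 16, 24, 32 and 40 h of exposure.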

Test [18] can be described thus: qHTS assay to identify small molecule antagonists of the estrogen related receptor signaling pathway with the pleiotropic PPARgamma coactivator (PGC) from Tox21 10K library - cell viability counter screen (AID 1224840; active means well fitted cell-killing curve with a large enough effect in the repeat runs, not every such curve was filed as active; further: nearly all actives have a fitted effect of over 40% in size). Put shortly:
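Fluorescence read-out of CellTiter-Fluor viability reagent, added after cells had been exposed to compound in DMSO for 17.5 h at 37 C; 30 min development at 37 C/5% CO2. Cells: PGC/ERR line, 2,000/well.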

In test [19] the target is Nuclear receptor subfamily 1 group I member 3 (Homo sapiens) (UniProt Q14994). Kind of test: qHTS assay to identify small molecule agonists of the constitutive androstane receptor (CAR) signaling pathway (AID 1224839).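 Further: HepG2 cells stably carrying human CAR and a CYP2B6 luciferase reporter; nearly all actives have a fitted effect of over 15% in size.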 Summed up:
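HepG2 cells stably expressing hCAR and a CYP2B6-2.2kb luciferase reporter were treated with compounds at 15 concentrations plus 0.75 uM PK11195 (final) for 24 h at 37 C; luminescence was read after ONE-Glo addition.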

Test [20] can be described thus: qHTS assay to identify small molecule agonists of the hypoxia (HIF-1) signaling pathway (AID 1224846; active means well fitted activation curve with a large enough effect in the signal ratio in the repeat runs, not every such curve was filed as active; the % refers to the signal ratio). Summed up:
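Beta-lactamase FRET read-out (CCF4-AM substrate) from ME-180 cells carrying an HRE-driven bla reporter, after 17 hrs compound exposure at 37C/5% CO2. Cells were seeded at 2,000 per well in 0.5% dialyzed FBS medium and preincubated 5 hrs.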

Each structure is given as a SMILES string. “And” between values parts separate entries of the source, which are not always exact repeats. Equal entries are not always repeated. Inconclusive results are not listed. Where a structure was tested more than once in an assay, its records may differ in their call. The source made the active and inactive calls. Unless noted, the call rests on the fitted dose curve; in most records, active means well fitted curve in the direction sought with a large enough effect in the repeat runs; inconclusive means weak or mixed curves; inactive means no such curve, though single readings can be large; an effect the other way counts as inactive or inconclusive.
On the % scale 0 is the no-effect control and ±100 the full control effect.

Luciferin 4-monooxygenase (Photinus pyralis), sequence (P08659 whole entry, looked up): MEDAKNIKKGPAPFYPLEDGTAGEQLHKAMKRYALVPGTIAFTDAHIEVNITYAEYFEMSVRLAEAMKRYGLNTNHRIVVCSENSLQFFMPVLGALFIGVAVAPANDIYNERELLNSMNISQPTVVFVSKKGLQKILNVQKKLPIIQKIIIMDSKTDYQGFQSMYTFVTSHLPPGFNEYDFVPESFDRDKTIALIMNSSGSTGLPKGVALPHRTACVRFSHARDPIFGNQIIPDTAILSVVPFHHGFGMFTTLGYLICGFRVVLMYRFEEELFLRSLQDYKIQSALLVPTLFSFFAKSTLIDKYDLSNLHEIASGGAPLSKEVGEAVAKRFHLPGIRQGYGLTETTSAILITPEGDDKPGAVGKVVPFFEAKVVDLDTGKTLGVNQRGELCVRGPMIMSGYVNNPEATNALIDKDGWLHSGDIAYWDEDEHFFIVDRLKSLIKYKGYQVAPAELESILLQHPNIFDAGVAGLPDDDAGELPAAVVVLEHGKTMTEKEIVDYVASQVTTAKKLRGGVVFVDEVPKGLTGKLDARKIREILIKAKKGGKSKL
Nuclear receptor subfamily 1 group I member 3 (Homo sapiens), sequence (Q14994 whole entry, looked up): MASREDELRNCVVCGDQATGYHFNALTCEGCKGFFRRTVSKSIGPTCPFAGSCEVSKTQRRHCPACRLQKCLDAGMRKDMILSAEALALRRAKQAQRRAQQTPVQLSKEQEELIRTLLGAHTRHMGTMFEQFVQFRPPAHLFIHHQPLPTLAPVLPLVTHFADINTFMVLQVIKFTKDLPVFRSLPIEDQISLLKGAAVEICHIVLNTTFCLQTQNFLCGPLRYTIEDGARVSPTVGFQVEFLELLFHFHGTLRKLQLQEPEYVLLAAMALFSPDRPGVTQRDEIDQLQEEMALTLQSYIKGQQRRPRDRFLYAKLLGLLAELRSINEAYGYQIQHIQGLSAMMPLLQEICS
Thyrotropin receptor (Homo sapiens), sequence (P16473 whole entry, looked up): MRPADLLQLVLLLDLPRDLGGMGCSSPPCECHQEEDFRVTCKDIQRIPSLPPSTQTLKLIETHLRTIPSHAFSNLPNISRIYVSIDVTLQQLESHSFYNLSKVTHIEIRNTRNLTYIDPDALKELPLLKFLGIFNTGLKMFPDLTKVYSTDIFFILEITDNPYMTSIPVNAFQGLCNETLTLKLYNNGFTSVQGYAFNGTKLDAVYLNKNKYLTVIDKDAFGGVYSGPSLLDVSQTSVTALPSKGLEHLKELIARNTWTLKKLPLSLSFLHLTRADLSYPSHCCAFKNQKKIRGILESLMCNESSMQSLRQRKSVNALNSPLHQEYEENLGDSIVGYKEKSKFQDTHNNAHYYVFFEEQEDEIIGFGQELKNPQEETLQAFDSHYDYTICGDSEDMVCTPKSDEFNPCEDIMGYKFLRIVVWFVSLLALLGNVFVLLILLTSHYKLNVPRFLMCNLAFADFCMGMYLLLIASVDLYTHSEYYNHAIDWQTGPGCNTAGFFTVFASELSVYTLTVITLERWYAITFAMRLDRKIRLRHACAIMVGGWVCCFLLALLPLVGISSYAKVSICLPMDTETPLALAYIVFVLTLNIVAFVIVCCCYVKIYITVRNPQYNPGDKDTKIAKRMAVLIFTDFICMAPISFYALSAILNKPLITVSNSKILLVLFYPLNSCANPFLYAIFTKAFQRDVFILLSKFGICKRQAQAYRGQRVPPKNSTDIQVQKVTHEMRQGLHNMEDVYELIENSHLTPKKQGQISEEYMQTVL

Consider `CC(C)(O)C(=O)c1ccccc1`, for which the Potency result in [1], in [2], in test [3], in [4], in [5] and in test [6] was “inactive” throughout. For the same molecule, the Potency result in test [8], in test [9], in test [11], in test [12], in [14] and in [15] was “inactive” each time. The Potency result in test [16] and in test [17] was “inactive” throughout. The result in test [7] and in test [10] was inactive. Further, the activity change, positive = activation in [13] was 0.982% (inactive).

In the case of `COC(=O)C1=C(C)NC(C)=C(C(=O)OC)C1c1ccccc1[N+](=O)[O-]`, the Potency is 54.5 µM (active) and inactive in test [1]; 40 µM (active) and inactive in test [2]; 54.5 µM (active) and inactive in test [8]; 49 µM (active) and inactive in [9]. Also, the Potency entry in test [3], in [4], in test [18], in [6], in test [11] and in test [12] was “inactive” throughout. In addition, the Potency result in test [14], in test [15], in [16] and in [17] was “inactive” each time. Besides, the call in [7] and in test [10] was inactive.

As to `CCO/C([O-])=N/c1c[n+](N2CCOCC2)no1`, the Potency result in test [1], in test [2], in test [3], in [4], in test [18] and in test [6] was “inactive” throughout. Besides, the Potency entry in [8], in [9], in test [11], in [12], in [14] and in test [15] was “inactive” each time. Besides, the Potency entry in test [16] and in [17] was “inactive” throughout. Moreover, the molecule was classed as inactive in test [7] and in test [10].

For the molecule `O=C1CCCN1C1CCCCC1`, the Potency entry in test [1], in [2], in test [3], in test [5], in test [19] and in [18] was “inactive” in each case. The Potency result in test [6], in test [9], in test [11], in [12], in test [14] and in [15] was “inactive” in each case. In addition, the Potency result in test [16] and in test [17] was “inactive” throughout. The result in test [7], in test [10] and in [20] was inactive. Moreover, the activity change, positive = activation in test [13] is -1.04% (inactive).

On to `N=C(N)c1ccccc1`, for which the Potency entry in test [1], in [2], in [3], in test [4], in test [5] and in [18] was “inactive” each time. Moreover, the Potency result in test [8], in test [9], in test [11], in test [14], in [15] and in test [16] was “inactive” throughout. In test [17], the Potency result was “inactive”. In addition, the outcome in test [10] was inactive.

`CCOc1ccc(C(=O)OCCN(CC)CC)cc1`: the Potency entry in [1], in test [2], in test [3], in test [4], in test [5] and in [6] was “inactive” each time. The Potency entry in [8], in [9], in test [11], in test [12], in test [14] and in [15] was “inactive” throughout. The Potency entry in test [17] was “inactive”. For the same molecule, the call in [7] and in [10] was inactive.

For the molecule `CC(=O)N(CC(O)CO)c1c(I)c(C(=O)NCCO)c(I)c(C(=O)NCC(O)CO)c1I` (stereo not given), the Potency result in [1], in test [2], in test [3], in test [5], in test [19] and in test [18] was “inactive” throughout. In addition, the Potency entry in [6], in [8], in [9], in test [11], in test [12] and in test [14] was “inactive” each time. In addition, the Potency entry in test [15], in test [16] and in [17] was “inactive” in each case. Further, the outcome in test [7], in test [10] and in test [20] was inactive. In [13], the activity change, positive = activation was 5.17% [at 42.5 µM] (inactive).

Take `CCC(C)C1CCCCC1=O` (stereo not given): the Potency entry in test [1], in test [2], in test [3], in test [5], in test [19] and in test [18] was “inactive” in each case. Further, the Potency entry in [6], in test [8], in test [9], in [11], in [12] and in test [14] was “inactive” in each case. Also, the Potency entry in test [15], in [16] and in test [17] was “inactive” each time. The molecule was called inactive in [7], in [10] and in test [20]. For the same molecule, the activity change, positive = activation in test [13] is 3.66% (inactive).

Consider `C[N+](C)(C)CCCCCC[N+](C)(C)C`, for which the Potency entry in test [1], in test [2], in [3], in [4], in [18] and in [9] was “inactive” throughout. Also, the Potency result in test [11], in test [14], in test [15], in test [16] and in test [17] was “inactive” throughout. Moreover, the Potency result in test [5] was “inactive and 26.6 µM (active)”. In [10], the molecule was classed as inactive.

`N=c1nc(N2CCCCC2)cc(N)n1O`: the Potency entry in test [1], in [2], in test [3], in [4], in test [5] and in test [18] was “inactive” throughout. The Potency result in test [8], in [9], in test [11], in test [14] and in test [15] was “inactive” in each case. The call in [10] was inactive.

For `COCCCOCCCOC`, the Potency result in test [1], in test [2], in [3], in test [5], in test [19] and in test [18] was “inactive” in each case. The Potency result in [6], in test [8], in test [11], in test [12], in test [14] and in [15] was “inactive” throughout. Also, the Potency entry in test [17] was “inactive”. For the same molecule, the call in test [7], in [10] and in [20] was inactive.
